Rows were chosen to be rich in hits. Some 19% of all compounds tested hit in one or more screens of this group.
ELG1 repair inh: inhibitors of ELG1-dependent DNA repair in HEK293T cells | 330,000 compounds, 2.3% hits | HEK293T ELG1-luciferase reporter, luminescence, 16 h; DNA damage induced by 5-fluorouridine | Potency, µM (top dose mostly 46.1 µM), without a hit: at the top dose activity change, negative = inhibition, usual class: inhibitors; note: potency is the fitted concentration of half-maximal effect; nearly all actives have a fitted effect of over 55% in size
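Overnight (16 hr) co-exposure of 2,000 cells/well to 5-fluorouridine and compound at 37 °C preceded detection. Luciferase was quantified via ONE-Glo luminescence; loss of signal denotes inhibition.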
TDP1 cell CPT: DT40-hTDP1 cell growth loss with CPT. Potency, µM (highest dose often 46.2 µM), inactives show at the top dose activity change, negative = growth inhibition, hits mostly inhibitors. 420,000 compounds, 12% hits. AID 686979. chicken DT40 Tdp1-/-;hTDP1 cells + 20 nM CPT, ATP luminescence, 48 h; note: potency is the fitted concentration of half-maximal effect; nearly all actives have a fitted effect of over 55% in size
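Cell growth measured by CellTiter-Glo luminescence after a minimum 48 h, 37 C compound exposure with 20 nM CPT in Tdp1-knockout DT40 cells stably expressing hTDP1, seeded 400/well; qHTS titration format.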
HT1080-NT tox: kills 2HG-producing HT-1080-NT fibrosarcoma cells | Potency, µM (highest dose often 46.1 µM), inactives show at the highest dose activity, negative = less viability, actives largely listed as cytotoxic | 360,000 compounds, 1.6% hits | AID 686970 | HT-1080-NT fibrosarcoma viability, CellTiter-Glo ATP luminescence, 48 h;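 note: NT is the 2HG producing partner of a matched IDH1 knockdown line; potency is the fitted concentration of half-maximal effect; 0% = DMSO-treated cells and -100% = media-only wells without cells; nearly all actives have a fitted effect of over 55% in size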
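Fibrosarcoma NT cells, 750 per well in 5% FBS RPMI, were exposed to compound for 48 hours. Viability: CellTiter-Glo luminescence.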
HT1080 IDH1KD tx: kills HT-1080 cells with IDH1 knockdown. HT-1080 IDH1 knockdown viability, ATP luminescence, 48 h. Potency, µM (doses to about 46.1 µM), for the others: top-dose activity, negative = toxicity, actives largely listed as cytotoxic. 360,000 compounds, 2% hits. AID 686971;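 note: potency is the fitted concentration of half-maximal effect; 0% = DMSO wells and -100% = cell-free medium wells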
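In this qHTS, HT-1080 cells depleted of IDH1 are exposed for 48 h at 37 °C to compound titrations. Toxicity is scored from CellTiter-Glo luminescence, with DMSO as full viability and medium alone as none.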
IL1B secr inh: inflammasome signaling inhibition, IL-1 beta readout; THP-1 LPS/ATP IL-1B secretion, AlphaLISA, 16 h; stronger effect = lower value; activity change, % at 57.5 µM; 360,000 compounds, 4.7% hits; in the data active = activity change below about -50%; inconclusive = mostly about -30% to -49%
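Secreted IL-1B measured by AlphaLISA bead assay after 16 h compound exposure of THP-1 cells; compounds (final up to 57.5 uM) added 1 h before LPS (250 ng/mL) and ATP (1.25 mM) stimulation; lower signal means less secretion.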
TDP1 cell noCPT: qHTS for Inhibitors of human tyrosyl-DNA phosphodiesterase 1 (TDP1): qHTS in cells in absence of CPT; DT40 Tdp1-/- hTDP1 cells, no CPT, ATP luminescence, 48 h; Potency, µM (highest dose often 46.2 µM), without a hit: top-dose activity change, negative = growth inhibition, hits mostly inhibitors; 420,000 compounds, 15% hits; AID 686978, 2013; note: potency is the fitted concentration of half-maximal effect; nearly all actives have a fitted effect of over 55% in size
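Chicken DT40 Tdp1-/- cells complemented with human TDP1, screened without camptothecin (DMSO vehicle only), 400 cells/well. Compounds pin-transferred, cells incubated at 37 °C for at least 48 hr. Growth read as ATP-dependent luminescence (CellTiter-Glo, 30 min at RT).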
An asterisk follows results filed as active; ? = inconclusive; . = not tested or not shown; [ ] = another dose, or the depositor's remark. Unless noted, calls come from the whole dose curve; as a rule, active = well fitted curve in the direction sought with a large enough effect; inconclusive = small, poorly fitted or top-dose-only effect, or another doubt; inactive = no such curve, though single readings can be large; an effect the other way counts as inactive or inconclusive. Unless noted, % is set by controls: 0 for no effect and ±100 for the full control effect.

SMILES	ELG1 repair inh	TDP1 cell CPT	HT1080-NT tox	HT1080 IDH1KD tx	IL1B secr inh	TDP1 cell noCPT
CCOc1ccc(S(=O)(=O)NCCc2ccccn2)cc1	-1%	-12%	14%	0%	6	-25%
c1ccc2c(C(c3nnnn3-c3ccc4c(c3)OCCO4)N3CCCC3)ccnc2c1 (stereo unspecified)	.	-2%	7%	1%	51	?
O=c1[nH]c(COc2ccc(Br)cc2Cl)nc2ccccc12	?	21µM*	4%	-6%	35	?
COCCc1nn2c(=O)cc(COC(=O)c3ccc4c(c3)OCO4)nc2s1	.	-2%	.	.	.	-14%
O=c1c(N=Nc2ccc(O)cc2)c(-c2ccccc2)[nH]n1-c1ccc([N+](=O)[O-])cc1	0%	?	-24%	-17%	-22	16µM*
COc1ccc2nc(NC(=O)CN(c3ccc(C)cc3)S(=O)(=O)c3c(C)nn(C)c3C)sc2c1	23µM*	?	-12%	-16%	-10	?
Cc1ccc(NC(=O)CCCSc2ccccc2)cc1S(=O)(=O)N1CCOCC1	?	3%	-22%	-1%	-52*	-11%
CC(=O)n1nc(-c2ccccc2)nc1NCc1ccc(N(C)C)cc1	?	12%	-3%	-5%	21	3%
Cc1nn(C(C)C(=O)NCc2ccco2)c(C)c1[N+](=O)[O-] (stereo unspecified)	4%	6%	25%	16%	0	7%
O=C(CCS(=O)(=O)c1nc(-c2ccc3c(c2)OCO3)cc(C(F)(F)F)n1)Nc1ccc(Br)cc1	.	4.1µM*	.	.	.	3.3µM*
O=C(c1ccco1)N1CCN(c2ccc(F)cc2)CC1	?	?	1%	0%	4	-26%
CCN(CC)c1ccc(-c2nn3c(-c4n[nH]c5c4CCC5)nnc3s2)cc1	1%	0.92µM*	1.5µM*	2.3µM*	20	0.65µM*
CC(C)(C)C1COc2ccccc2N1C(=O)c1ccccc1Cl (stereo unspecified)	-13%	?	11%	7%	46	?
COc1cccc(Cn2c(=O)c(-c3cccs3)nc3cnc(N4CCN(C)CC4)nc32)c1	.	6%	.	.	.	-23%
COc1ccc2c(=O)c3ccccc3oc2c1	?	?	-1%	9%	-30	?
CCc1ccc(NC(=O)c2ccc3c(c2)nnn3CC)cc1	.	10%	.	.	.	?
COc1ccccc1C(CNC(=O)CCNS(=O)(=O)c1ccc(Br)cc1)N1CCCC1 (stereo unspecified)	.	?	-10%	-7%	-9	?
COc1cccc(-c2nc(Cn3c(=O)cc(C)c4c(C)nn(-c5ccccc5)c43)c(C)o2)c1OC	.	8%	.	.	.	10%
CCc1ccc(C(=O)c2cn(CC(=O)Nc3ccc4c(c3)OCCO4)c3ccc(C)cc3c2=O)cc1	.	2%	.	.	.	-1%
CC/C(=N/N=C(/CC)c1ccc(O)cc1)c1ccc(O)cc1	.	15µM*	4%	-2%	15	8.2µM*
CCOC(=O)c1cccc(NC(=O)Nc2ccc3c(c2)N(C)C(=O)c2ccccc2S3)c1	.	21µM*	.	.	.	?
CCOC(=O)c1c(CSCc2ccccc2)oc2ccc(O)c(CN(C)C)c12	-15%	15µM*	21µM*	18µM*	-82*	16µM*
O=C(Nc1ccc(Cl)cc1Cl)c1cc(S(=O)(=O)NCc2ccc3c(c2)OCO3)ccc1F	.	-18%	.	.	.	-14%
COc1ccc(NC(=O)CN2C(=O)NC(C)(C3CC3)C2=O)cc1S(=O)(=O)N1CCCCC1 (stereo unspecified)	13%	-2%	-3%	-4%	-2	0%
O=C(NC(=S)NCc1ccccc1)c1cccs1	?	23%	0%	1%	-3	10%
SMILES	ELG1 repair inh	TDP1 cell CPT	HT1080-NT tox	HT1080 IDH1KD tx	IL1B secr inh	TDP1 cell noCPT
Cc1ccc(CCNC(=O)CS(=O)Cc2nc(-c3cccs3)oc2C)cc1 (stereo unspecified)	7%	?	0%	0%	-4	?
CC1(C)C(O)CC[C@]2(C)C1CC[C@@]1(C)C2C(=O)C=C2[C@@H]3C[C@@](C)(C(=O)O)CC[C@@]3(C)CCC21C (stereo partly specified)	.	14%	.	.	.	-4%
Cn1ccnc1C(=O)c1ccc(NN)c([N+](=O)[O-])c1	13%	17%	-24%	?	-217*	19%
CN(C(=O)c1ccc(NC(=O)Cc2ccc(NC(=O)C3CCN(C(=O)C4CCCCC4)CC3)cc2)cc1)C1CCCC1	.	?	-5%	?	93	21µM*
Cc1ccc(-c2nnc(N3CCN(S(C)(=O)=O)CC3)c3ccccc23)cc1	?	-16%	-2%	3%	-59*	-30%
COc1cc(C(c2sc3nc(C)nn3c2O)N2CCc3ccccc3C2)cc(OC)c1OC (stereo unspecified)	-17%	23µM*	-3%	-2%	16	10µM*
COc1ccc(C2NCCc3c2[nH]c2ccccc32)cc1COc1ccc(F)cc1 (stereo unspecified)	?	?	?	?	-93*	21µM*
Cc1ccc(C(=O)Nc2nnc(S(=O)(=O)N3CCc4ccccc43)s2)cc1	.	-24%	.	.	.	-25%
c1ccc(C[n+]2cccc3c4ccccc4ccc32)cc1	15%	3.7µM*	?	?	-60*	3.7µM*
O=C(c1ccccc1)C1CN(c2ccccc2)CC1c1ccc(Cl)cc1 (stereo unspecified)	-13%	?	-1%	2%	12	16µM*
c1ccc(-c2csc3ncnc(N4CCOCC4)c23)cc1	?	-12%	-25%	-8%	36	?
COc1cccc(Cn2c(NCc3ccco3)nc3c2c(=O)n(C)c(=O)n3C)c1	?	1.8µM*	-27%	-24%	-23	1.5µM*
CNS(=O)(=O)c1cccc(C(=O)OCC(=O)c2c(N)n(Cc3ccccc3)c(=O)n(C)c2=O)c1	.	15µM*	-7%	-9%	21	?
CCOC(=O)N1CCN(C(=O)COc2cccc3c2CCN(Cc2cccc(C)c2)C3=O)CC1	21µM*	23µM*	1%	-17%	-23	15µM*
COc1ccccc1S(=O)(=O)Nc1ccc2nc(C)sc2c1	0%	2.6µM*	1%	-8%	12	21µM*
O=C(CN1CCN(S(=O)(=O)c2cccc(F)c2)CC1)Nc1ccnn1C1CCCC1	-6%	-26%	-5%	2%	0	-11%
CN(CC(=O)Nc1ccccc1Cl)C(=O)COC(=O)c1ccc(Cl)nc1	22%	-3%	0%	3%	9	-5%

Source: PubChem
